In the library only some 1.5% were active in any assay of this set; here they are far more common.
EBV gp42 block: EBV gp42 inhibition; Q1HVG2; inhibition, % (tested at 21.74 µM); AID 1085; 0.42% of 220,000 active; Fluorescence polarization binding assay, mP read-out; in the data active = inhibition above about 50%
Target sequence (Q1HVG2 whole entry, looked up): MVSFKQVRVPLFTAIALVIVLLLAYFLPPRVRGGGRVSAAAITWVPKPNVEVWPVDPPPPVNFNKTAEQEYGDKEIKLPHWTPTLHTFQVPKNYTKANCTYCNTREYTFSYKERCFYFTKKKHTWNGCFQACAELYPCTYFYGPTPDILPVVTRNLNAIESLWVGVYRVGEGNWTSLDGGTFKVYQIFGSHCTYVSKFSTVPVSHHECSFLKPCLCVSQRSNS
Bcl-xL primary: blocks human Bcl-xL binding to Bim BH3 peptide; inhibition, % at 10.9 µM; GST-Bcl-xL / FITC-Bim BH3 peptide fluorescence polarization; Q07817; 0.7% of 320,000 active;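 active = inhibition above the mean of all tested compounds plus 3 SD, cutoff set per campaign, cut at about 30% in these data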;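 also: 0% = DMSO wells and 100% = unlabeled Bim-BH3 peptide competitor; inhibitors lower millipolarization by displacing the labeled peptide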
Target sequence (Q07817 whole entry, looked up): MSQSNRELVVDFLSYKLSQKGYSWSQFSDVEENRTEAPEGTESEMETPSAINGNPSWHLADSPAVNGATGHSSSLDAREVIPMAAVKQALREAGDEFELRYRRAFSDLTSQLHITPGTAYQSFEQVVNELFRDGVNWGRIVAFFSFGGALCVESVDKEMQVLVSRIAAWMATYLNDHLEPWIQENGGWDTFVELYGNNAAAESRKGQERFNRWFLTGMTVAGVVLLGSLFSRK
eLon inh: inhibitors of E. coli Lon protease; inhibition, % at 7.94 µM; 0.42% of 360,000 active; purified E. coli Lon protease, fluorescence polarization; P0A9M0; in the data active = inhibition above about 13%, passing the limit was not always enough;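 also: 0% = enzyme with probe and DMSO and 100% = no enzyme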
MEX-5 binding: C. elegans MEX-5 TCR-2 RNA binding activity; Q9XUB2; MEX-5/FITC-TCR2 RNA binding, fluorescence polarization; hits give low values; activity score (negative = inhibition of binding), % at 10 µM; 0.38% of 300,000 active; AID 1832;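 active = inhibition past about -25% in most replicates, and total fluorescence under double the plate's negative control median, limit read from the data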;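 also: 0% = DMSO and -100% = 5 µM competing unlabeled TCR2 RNA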
GLD-1 RNA inh: GLD-1-TGE RNA interaction inhibition (C. elegans); purified GLD-1 + fluorescein TGE RNA, fluorescence polarization; Q17339; 0.44% of 320,000 active; AID 2280; inhibition, % at 5.96 µM;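 active = percent inhibition above a per-plate cutoff, the plate mean of test compounds plus 3 SD, cut at about 30% in these data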;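 also: 0% = DMSO wells with GLD-1 and probe and 100% = wells lacking GLD-1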
MCL1 BIM primary: inhibitors of human MCL1 binding to BIM-BH3 peptide; 0.68% of 320,000 active; GST-MCL1 / FITC-Bim-BH3 fluorescence polarization; Q07820; inhibition, % at 10.9 µM;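 active = inhibition above the mean inhibition of all tested compounds plus 3 SD, set per campaign, cut at about 40% in these data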;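 also: 0% = DMSO wells and 100% = unlabeled Bim-BH3 peptide control; higher means more loss of mP so more displacement of Bim peptide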
Bcl-xL conf: Bcl-xL (human) inhibition, MCL1 counter-screen confirmation; shares compounds with MCL1 BIM primary; GST-Bcl-xL / FITC-Bim BH3 peptide FP binding; inhibition, % at 10.9 µM; 54% of 1,700 active;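 active = inhibition above a cutoff equal to the mean inhibition of all tested compounds plus 3 SD, cut at about 30% in these data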;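 also: 0% = DMSO wells and 100% = unlabeled Bim BH3 control peptide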
MCL1 inh confirm: MCL1-BIM-BH3 interaction inhibition, confirmation; shares compounds with MCL1 BIM primary; 61% of 1,700 active; inhibition, % at 10.9 µM; AID 2168; GST-MCL1 / FITC-Bim-BH3 fluorescence polarization;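 active = inhibition above the average of all tested compounds plus 3 SD, cut at about 40% in these data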;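 also: 0% = DMSO wells and 100% = unlabeled Bim-BH3 control peptide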
Starred values were filed as active, the others as inactive; ? = inconclusive; · = no result given; + = active, no number.

SMILES	EBV gp42 block	Bcl-xL primary	eLon inh	MEX-5 binding	GLD-1 RNA inh	MCL1 BIM primary	Bcl-xL conf	MCL1 inh confirm
O=c1[nH]cnc2sc3c(c12)CN(Cc1ccccc1)CC3	·	73*	10	1	-9	58*	22	17
Cc1ccc(CSc2ccc(C(=O)N3CCOCC3)cc2[N+](=O)[O-])cc1	2	5	2	3	-7	49*	8	-1
CC[N+]1(CC(O)COC2CC(C)CC(C)(C)C2)CCOCC1 (stereo unspecified)	-34	-14	-8	-2	-7	-13	·	·
CCCCCCc1cc2cc(S(=O)(=O)c3ccc(Cl)cc3)c(=O)oc2cc1O	-10	1	-7	-1	30	-3	·	·
CCOC(=O)N1CCC2(CC1)C(C#N)=C(N)Oc1n[nH]c(C)c12	5	4	-4	-1	0	5	·	·
O=C(CN1C(=O)/C(=C\c2ccco2)SC1=S)Nc1ccc(O)cc1C(=O)O	·	46*	-25	-11	-1	76*	23	38
CCOC(=O)c1[nH]c2ccc(Cl)cc2c1NC(=O)/C=C/c1ccc2c(c1)OCO2	-27	0	-5	-1	0	-1	·	·
CCOc1ccc(NC(=O)CSc2nnc(CNC(=O)c3cccs3)o2)cc1	·	2	-8	·	-6	5	·	·
COc1cc(OC)c(OC)cc1CNC(=O)c1cccc(S(=O)(=O)N2CCc3ccccc3C2)c1	·	·	1	·	·	·	·	·
COc1ccc(NC(=O)c2ccc(-c3nn(C)c(=O)c4ccccc34)cc2)cc1	-2	16	-2	-2	5	45*	-4	-7
Cc1cc(C)c2nc(-c3ccccn3)cc(C(=O)Nc3ccc(S(=O)(=O)Nc4onc(C)c4C)cc3)c2c1	15	17	-2	-2	6	41*	30*	79*
O=C(O)c1cc(-c2ccco2)nn1-c1cccc(Cl)c1	17	31*	-26	-8	-11	82*	18	38
O=C(CCN1C(=O)/C(=C\c2ccco2)SC1=S)Nc1ccc(C(=O)O)c(O)c1	·	31*	-32	?	0	64*	14	23
O=C1c2cccc3c(N4CCCCC4)ccc(c23)C(=O)N1c1ccccn1	129*	122*	10	-69*	161*	172*	154*	179*
Cc1cc(C)c(NC(=O)CNC(=O)c2ccc3ncsc3c2)c(C)c1	·	·	-4	·	-8	·	·	·
CN(CCCn1ccc(N)nc1=O)Cc1ccco1	·	·	-7	·	·	·	·	·
Cn1c2ccccc2c2cc(/C=N/NC(=O)c3cc(O)ccc3O)ccc21	·	32*	5	1	8	57*	62*	93*
N#Cc1c(-c2ccc(Cl)cc2)cc(-c2cccs2)nc1SCC(=O)O	·	50*	1	2	3	73*	37*	53*
COCCN(C(=O)c1ccc(C)o1)c1c(N)n(CC(C)C)c(=O)[nH]c1=O	·	2	-7	·	-4	0	·	·
Cc1cc(F)ccc1S(=O)(=O)NCC1CC2CCC1C2 (stereo unspecified)	·	6	-2	1	2	5	·	·
COC1CCN(Cc2c(C(=O)N3CCN(C4CCCCC4)CC3)nc3ccccn23)CC1	·	43*	8	-4	25	49*	16	15
Cc1cc(Br)ccc1NC(=O)CN(C)C(=O)C1CSC2(C)CCC(=O)N12 (stereo unspecified)	·	5	-7	·	3	10	·	·
Cn1c(N2CCCCC2)nc2c1c(=O)[nH]c(=O)n2C	-4	6	2	-1	3	-7	·	·
COc1ccc(N(C)S(=O)(=O)c2ccc(Cl)c(C(=O)NCC(C)(C)N3CCOCC3)c2)cc1	·	-5	0	·	4	-11	·	·
Fc1ccc(-n2nnc(-c3ccccc3Br)n2)cc1	·	10	-2	2	4	+	6	8
SMILES	EBV gp42 block	Bcl-xL primary	eLon inh	MEX-5 binding	GLD-1 RNA inh	MCL1 BIM primary	Bcl-xL conf	MCL1 inh confirm
CC(C)N1CC=C2C(C#N)=C(N)C(C#N)(C#N)[C@H](c3ccoc3)[C@H]2C1	130*	158*	·	?	85*	183*	78*	100*
CCc1ccc(O)c(N=Cc2ccccc2O)c1	-41	6	-9	1	6	2	·	·
COc1ccc(S(=O)(=O)N2CCN(C(=O)CCSc3ccccc3)CC2)cc1	·	-6	-6	·	4	4	·	·
COCCNC(=O)C1CCC(CNS(=O)(=O)c2ccccc2)CC1 (stereo unspecified)	·	7	5	-1	0	0	·	·
COc1ccc(N(CC2CO2)S(=O)(=O)c2ccc(C)cc2)cc1 (stereo unspecified)	·	9	-1	0	-3	4	·	·
O=C1Cc2cc(S(=O)(=O)Nc3ccccc3Cl)cc3c2N1CCC3	·	9	-6	3	3	5	·	·
COc1ccc(Br)cc1-c1noc(-c2ccncc2)n1	-19	2	-7	-1	-1	66*	7	-1
O=C(NC(=S)Nc1cccc(S(=O)(=O)NC2=NCCC2)c1)c1cc(-c2ccco2)nc2ccccc12	9	44*	4	1	21	54*	39*	42*
CCOc1ccc(N2C(=O)C3C(c4ccccc4)=NN(c4ccccc4)C3C2=O)cc1 (stereo unspecified)	-2	-2	-6	-2	-1	1	·	·
CC(=O)Nc1ccc(NC(=O)c2cccc(-c3cc4ccccc4oc3=O)c2)cc1	1	-3	-1	0	2	8	·	·
COc1cccc2c(N/N=C/c3ccc(O)c(O)c3)cc(C)nc12	·	19	10	-6	7	41*	51*	73*
O=C(COC(=O)c1ccccc1O)NCCc1c[nH]c2ccccc12	·	·	-13	·	3	·	·	·
COc1cc2c(cc1OC)CN(c1ccc(-c3ccccc3OC)nn1)CC2	-5	54*	11	-3	-16	65*	22	17
CCc1nnc(NC(=O)CCN2C(=O)/C(=C/c3cc(OC)c(OC)c(OC)c3)SC2=S)s1	·	-3	-14	-22	-3	8	·	·
CC12CCC(=O)N1C(C(=O)NCc1ccc(Cl)cc1Cl)CS2 (stereo unspecified)	·	2	-6	0	4	-1	·	·
COc1ccc2cc(S(=O)(=O)NC3CC(C)(C)NC(C)(C)C3)ccc2c1	·	-1	0	-1	5	-2	·	·
O=C(O)Cc1c[nH]c2cccc(O)c12	-9	12	-3	-15	5	45*	15	32
Cc1ccc2[nH]c3ccccc3c(=O)c2c1	·	9	-4	-3	3	3	·	·
C[C@H](CO)N1C[C@H](C)[C@@H](CN(C)C(=O)Nc2ccc3c(c2)OCO3)Oc2ccc(NC(=O)Cn3cnnn3)cc2C1=O	·	·	-1	·	-1	·	·	·
COc1ccc(NC(=O)CSc2nc3nc(C)cc(C)c3c(=O)[nH]2)cc1	·	35*	-2	2	16	55*	2	3
